# Laboratory results as given in PubChem BioAssay.
# Activity calls are given as the source filed them. Unless noted, the rule behind the calls is not given here.
# Tests used:
# [1] = compound effects on lung adenocarcinoma cell viability – A549, calcein-AM fluorescence, 48 h, basal, profiling panel (AID 1162); settings: higher = more signal; note: test concentration not given here
# [2] = compound effects on differentiated 3T3-L1 adipocyte viability – cell-based, 3T3-L1 adipocytes, calcein-AM fluorescence, 48 h, basal, profiling panel (AID 1163); settings: 3T3-L1 adipocytes viability, higher = more signal; note: test concentration not given here
# [3] = compound effects on hepatocellular carcinoma cell viability – HepG2, calcein-AM fluorescence, 48 h, basal, profiling panel (AID 1164); settings: higher = more signal; note: test concentration not given here
# [4] = compound effects on multiple myeloma cell viability – MM1S, calcein-AM fluorescence, 48 h, basal, profiling panel (AID 1165); settings: higher = more signal;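 note: viability of MM1S multiple myeloma cells under basal unstimulated conditions; test concentration not given here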
# [5] = calcein-AM signal in unstimulated myeloma cells – cell-based, calcein-AM fluorescence, 48 h, PK04 Diversity Set, profiling panel (AID 1166); settings: RPMI8226 myeloma viability, higher = more signal;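 note: cells grown under basal conditions without added stimulus; test concentration not given here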
# [6] = JC-1 mitochondrial signal, unstimulated HepG2 cells – cell-based, JC-1 fluorescence, 24 h, 100 nL compound, profiling panel (AID 1167); settings: HepG2 mitochondrial potential, higher = more signal; note: test concentration not given here
# [7] = JC-1 mitochondrial signal, unstimulated adipocytes – cell-based, JC-1 fluorescence, 3T3-L1 adipocytes, 24 h, 100 nL compound, profiling panel (AID 1168); settings: JC-1 mitochondrial fluorescence, higher = more signal, called active from +8 up or from −8 down; note: test concentration not given here
# [8] = JC-1 mitochondrial signal, unstimulated myeloma cells – cell-based, JC-1 fluorescence, RPMI8226, 24 h, 100 nL compound, profiling panel (AID 1169); settings: JC-1 mitochondrial potential fluorescence, higher = more signal; note: test concentration not given here
# [9] = JC-1 mitochondrial signal, unstimulated MM1S myeloma – cell-based, JC-1 fluorescence, 24 h, 100 nL compound, profiling panel (AID 1170); settings: MM1S mitochondrial potential, higher = more signal; note: test concentration not given here
# [10] = resazurin metabolic signal in A549 cells – cell-based, resazurin fluorescence, 24 h, PK04 Diversity Set, profiling panel (AID 1171); settings: A549 viability, higher = more signal, called active from +8 up or from −8 down; note: test concentration not given here
# [11] = resazurin metabolic signal in HepG2 cells – cell-based, resazurin fluorescence, 24 h, PK04 Diversity Set, profiling panel (AID 1172); settings: HepG2 viability, higher = more signal; note: test concentration not given here
# [12] = budding yeast growth changes without added modifier – OD600, strain BY4716, 24 h, basal condition, primary screen (AID 1173); settings: S. cerevisiae BY4716 growth, OD600, 24 h; higher = more signal, called active from +8 up or from −8 down
# [13] = viability profiling in MM1S myeloma cells – cell-based, resazurin fluorescence, basal, 24 h, PK04 Diversity Set, profiling panel (AID 1174); settings: higher = more signal, called active from +8 up or from −8 down; note: test concentration not given here
# [14] = target: Dihydroorotate dehydrogenase (quinone), mitochondrial (Plasmodium falciparum (isolate 3D7)) (UniProt Q08210); test: inhibition of P. falciparum DHODH – biochemical, C-terminal His tag, absorbance 600 nm, primary screen (AID 1175); settings: PfDHODH enzyme, DCIP absorbance 600 nm; higher = more signal, called active from +8 up or from −8 down;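 note: recombinant parasite enzyme with a five histidine tag at its C terminus; test concentration not given here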
# Dihydroorotate dehydrogenase (quinone), mitochondrial (Plasmodium falciparum (isolate 3D7)), sequence (Q08210 whole entry, looked up): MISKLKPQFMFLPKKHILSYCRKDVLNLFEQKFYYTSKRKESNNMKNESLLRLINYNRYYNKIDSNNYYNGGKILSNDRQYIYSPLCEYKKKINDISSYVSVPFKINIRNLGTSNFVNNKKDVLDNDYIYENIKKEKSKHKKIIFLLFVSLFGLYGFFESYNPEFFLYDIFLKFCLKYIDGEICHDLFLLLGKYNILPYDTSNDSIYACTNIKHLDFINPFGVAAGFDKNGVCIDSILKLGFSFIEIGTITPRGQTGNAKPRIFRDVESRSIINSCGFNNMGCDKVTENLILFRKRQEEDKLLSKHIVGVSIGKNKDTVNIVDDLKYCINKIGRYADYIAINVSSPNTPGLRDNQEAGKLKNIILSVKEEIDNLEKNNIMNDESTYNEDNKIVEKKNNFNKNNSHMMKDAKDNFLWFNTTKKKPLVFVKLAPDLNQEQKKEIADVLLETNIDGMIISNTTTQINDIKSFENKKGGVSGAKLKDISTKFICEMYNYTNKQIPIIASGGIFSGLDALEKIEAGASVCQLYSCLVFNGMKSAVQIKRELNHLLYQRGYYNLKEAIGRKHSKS
# [15] = inhibition of PAO1 biofilm formation – strain PAO1, LB-PBS medium, absorbance 600 nm, primary screen (AID 1176); note: test concentration not given here; settings: P. aeruginosa PAO1 growth/biofilm, A600, 12 h; higher = more signal
# [16] = growth modulation of vineyard yeast isolate – strain RM11-1a, OD600, basal, 24 h, primary screen (AID 1177);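 note: cultures grown under basal conditions with no added stressor; test concentration not given here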; settings: S. cerevisiae RM11-1a growth, OD600, 24 h; higher = more signal, called active from +8 up or from −8 down
# [17] = growth of efflux-deficient E. coli DRC39 – strain DRC39, OD650, 24 h, E. coli filamentation inducers, primary screen (AID 1178);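 note: growth measured as culture turbidity by optical density at 650 nm; test concentration not given here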; settings: E. coli DRC39 acrAB, higher = more signal, called active from +8 up or from −8 down
# [18] = growth of efflux-deficient E. coli DRC39 – strain DRC39, OD650, 48 h, E. coli filamentation inducers, primary screen (AID 1179);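 note: screen aims at cell division blockers that make cells filament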; settings: E. coli DRC39 delta-acrAB growth, higher = more signal, called active from +8 up or from −8 down
# [19] = viability profiling in RPMI8226 myeloma cells – cell-based, resazurin fluorescence, basal, 24 h, PK04 Diversity Set, profiling panel (AID 1180); settings: higher = more signal;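 note: RPMI8826 multiple myeloma cell line at 5000 cells per well; test concentration not given here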
# [20] = target: E3 ubiquitin-protein ligase XIAP (Homo sapiens) (UniProt P98170); test: small molecules binding XIAP protein – biophysical, small-molecule microarray, fluorescence 635 nm, primary screen (AID 1181); settings: higher = more signal;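 note: score merges 667 nm emission and signal to noise over triplicate slides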
# E3 ubiquitin-protein ligase XIAP (Homo sapiens), sequence (P98170 whole entry, looked up): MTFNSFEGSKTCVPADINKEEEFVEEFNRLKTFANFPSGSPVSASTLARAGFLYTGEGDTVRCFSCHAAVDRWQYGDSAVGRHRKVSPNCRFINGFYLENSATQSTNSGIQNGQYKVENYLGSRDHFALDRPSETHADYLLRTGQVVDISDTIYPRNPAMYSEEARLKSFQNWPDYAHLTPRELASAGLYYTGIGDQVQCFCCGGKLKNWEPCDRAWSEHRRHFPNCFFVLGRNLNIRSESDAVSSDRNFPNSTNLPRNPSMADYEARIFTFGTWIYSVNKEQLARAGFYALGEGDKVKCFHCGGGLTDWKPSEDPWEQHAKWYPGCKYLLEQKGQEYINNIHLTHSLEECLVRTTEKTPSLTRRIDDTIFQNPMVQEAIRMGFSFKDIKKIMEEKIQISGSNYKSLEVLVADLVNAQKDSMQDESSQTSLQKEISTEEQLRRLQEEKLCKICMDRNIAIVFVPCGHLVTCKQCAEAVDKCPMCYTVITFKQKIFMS
Compound,z-score [1],z-score [2],z-score [3],z-score [4],z-score [5],z-score [6],z-score [7],z-score [8],z-score [9],z-score [10],z-score [11],z-score [12],z-score [13],composite z-score [14],z-score [15],z-score [16],z-score [17],z-score [18],z-score [19],composite z-score [20]
NC(=O)NCC#Cc1ccc2c(c1)[C@]1(C(=O)N2)[C@H](c2ccc(O)cc2)N2[C@H](c3ccccc3)[C@H](c3ccccc3)OC(=O)[C@H]2[C@@H]1C(=O)N1CCN(c2ncccn2)CC1,0.719,0.464,-1.08,0.252,0.719,-1.83,-0.197 (inactive),0.591,1.06,0.956 (inactive),-0.271,0.244 (inactive),0.965 (inactive),-0.154 (inactive),1.18 (inactive),0.517 (inactive),0.247 (inactive),0.0093 (inactive),1.24,-0.0004
C=C(CCCC)C(=O)CC[C@@H](OC(=O)c1ccccc1-c1ccccc1C(=O)O)c1ccc(CO)o1,-0.64,0.498,0.102,0.227,-0.91,-1.24,-0.26 (inactive),0.479,-0.0259,-0.476 (inactive),0.0232,-0.712 (inactive),0.225 (inactive),-2.93 (inactive),1.32 (inactive),-0.279 (inactive),-0.079 (inactive),-0.218 (inactive),-0.0459,0.0842
CCN(CC)c1ccc(N2CC=CC34O[C@@H]5C=CCCOC(=O)C5[C@H]3C(=O)N(CCCO)[C@@H]4C2=O)cc1 (stereo not given in full),-0.0905,0.848,0.0124,-0.0503,-0.402,0.723,0.673 (inactive),0.0131,0.744,-0.209 (inactive),-0.704,-1.25 (inactive),0.61 (inactive),-0.429 (inactive),0.525 (inactive),-0.294 (inactive),1.21 (inactive),0.764 (inactive),0.237,-0.516
CN1C(=O)C2C=CC(C(O)C3=C[C@H]4C[C@@H](C3)C4(C)C)N(Nc3ccc([N+](=O)[O-])cc3[N+](=O)[O-])C2C1=O (stereo not given in full),0.895,-0.535,0.436,0.017,-0.481,-0.661,-1.35 (inactive),-0.46,-1.1,-0.227 (inactive),-0.241,0.473 (inactive),-0.569 (inactive),-0.0042 (inactive),0.434 (inactive),1 (inactive),-0.146 (inactive),-0.476 (inactive),0.116,0.772
C=CCC(OC(C)=O)[C@@H]1[C@@H](N(Cc2ccc(-c3ccccc3)cc2)C(=O)c2ccc(C)cc2)c2cc(OCCCO)ccc2N1C(=O)c1ccc2ccccc2n1 (stereo not given in full),3.36,0.389,1.85,-0.68,1.28,3.31,0.285 (inactive),0.0312,1.96,1.87 (inactive),1.53,-0.769 (inactive),1.3 (inactive),-0.772 (inactive),0.833 (inactive),-1.99 (inactive),2.06 (inactive),1.82 (inactive),0.924,-0.0663
O=C(CS)NCCCCCCNC(=O)[C@H]1C[C@H]2C(=O)N3CCC[C@H]3C(=O)N2[C@H]1c1ccc(O)cc1,-0.683,0.646,0.0725,-0.213,1.07,-1.12,-0.0423 (inactive),-0.0782,-0.419,0.985 (inactive),0.301,0.152 (inactive),-0.868 (inactive),-0.504 (inactive),0.0499 (inactive),-0.458 (inactive),-0.144 (inactive),-0.516 (inactive),-0.563,0.115
C=CCOC(=O)[C@H]1[C@@H]2C(=O)O[C@@H](c3ccccc3)[C@@H](c3ccccc3)N2[C@@H](c2ccc(OCCOC(=O)[C@H]3C[C@H]4C(=O)N[C@@H](CCCC[N+](C)(C)C)C(=O)N4[C@H]3c3ccc(O)cc3)cc2)[C@]12C(=O)Nc1ccccc12,1.6,0.6,0.549,0.419,0.337,-1.12,1.31 (inactive),-0.456,-0.0465,0.896 (inactive),0.767,-2.24 (inactive),1.31 (inactive),-2.24 (inactive),-0.723 (inactive),0.0539 (inactive),0.402 (inactive),0.0612 (inactive),1.21,0.0325
CCCCC(=O)N(Cc1ccccc1F)[C@@H]1CC(C(=O)NCCO)=C[C@H](Oc2c(I)cc(CO)cc2OC)[C@H]1O,-0.435,1.65,-0.765,0.364,-1.7,0.197,-0.916 (inactive),-0.325,-0.0648,-0.873 (inactive),-0.796,-2.51 (inactive),-0.137 (inactive),-1.63 (inactive),-0.447 (inactive),1.65 (inactive),0.754 (inactive),0.266 (inactive),-0.0533,0.344
O=C1C2C=CC(C(O)C3CC=CCC3)N(n3cnnc3)C2C(=O)N1Cc1ccccc1 (stereo not given),-0.563,-0.801,0.253,-0.379,-0.255,-0.937,-0.132 (inactive),0.46,-0.109,-0.62 (inactive),-0.854,0.0086 (inactive),-1.16 (inactive),-0.071 (inactive),0.216 (inactive),-0.363 (inactive),-1.59 (inactive),-1.35 (inactive),-1.45,0.38
CN1C(=O)C2C(C1=O)C1C=C(c3ccc(CO)cc3)C2C(C2CC2)N1Cc1sc2ccccc2c1Cl (stereo not given),-0.245,0.612,1.79,-3.2,-4.33,2.19,0.46 (inactive),-0.957,-2.05,-2.15 (inactive),0.0076,-1.82 (inactive),-5.41 (inactive),-1.46 (inactive),0.255 (inactive),1.2 (inactive),0.225 (inactive),0.0618 (inactive),-3.3,0.262
COc1ccc(C(=O)Nc2cccc(CN3C(=O)[C@@]4(O[C@@H](CC(=O)N5Cc6ccccc6C[C@H]5CO)[C@H]([Si](C)(C)c5ccc(OC)cc5)[C@H]4C)c4ccccc43)c2)cc1,0.0601,0.778,-0.446,-2.57,-3.06,0.851,0.862 (inactive),-0.976,-1.88,-0.967 (inactive),-0.79,0.147 (inactive),-3.05 (inactive),-4.98 (inactive),1.42 (inactive),1.91 (inactive),0.978 (inactive),0.621 (inactive),-1.99,-0.0525
O=C(NCCN1CCOCC1)[C@@H]1c2ccccc2C(=O)N(Cc2cc(F)cc(C(F)(F)F)c2)[C@H]1c1ccc(CO)cc1,1.22,0.767,1.2,0.34,-0.671,1.97,0.13 (inactive),0.738,-0.119,0.935 (inactive),-0.375,-0.191 (inactive),0.362 (inactive),-0.517 (inactive),-0.0807 (inactive),-0.64 (inactive),0.552 (inactive),-0.232 (inactive),0.419,0.0451
CCCCCCCCCCC(O)C1C=CC2C(=O)N(c3ccccc3)C(=O)C2N1Nc1ccc([N+](=O)[O-])cc1 (stereo not given),-2.28,-0.581,-1.82,-3.31,-4.22,-2.87,0.656 (inactive),-1.13,-1.66,0.381 (inactive),-0.573,0.673 (inactive),-0.0843 (inactive),-0.838 (inactive),0.285 (inactive),0.0401 (inactive),-0.552 (inactive),0.0458 (inactive),-1.11,-0.126
C=CCC(OC(C)=O)[C@@H]1[C@@H](N(Cc2cc3ccccc3o2)C(=O)c2ccc(C)cc2)c2cc(OCCCO)ccc2N1C(=O)c1ccc(-c2ccccc2)cc1 (stereo not given in full),2.54,1.34,1.8,0.217,1.46,2.87,-0.314 (inactive),0.614,-0.763,0.875 (inactive),0.419,-2.68 (inactive),-0.0884 (inactive),-3 (inactive),0.444 (inactive),-3.8 (inactive),1.15 (inactive),1.35 (inactive),1.07,2.75
